Assay outcomes from PubChem BioAssay.
Hits are enriched below; roughly 27% of the tested compounds scored in any of these assays.
CYP2C19 inh – inhibitors of human CYP2C19. P33261. CYP2C19 Supersomes, luciferin-H EGE luminescence, 30 min. inhibition, % at 5 µM. hit rate 21% among 96,000. AID 778;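 active = CYP2C19 inhibition above a set limit at 5 µM in the primary screen, cut at about 50% in these data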;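 note: plate controls were negative control wells for no effect and 2.5 mM tranylcypromine positive control for full effect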
Target sequence (P33261 whole entry, looked up): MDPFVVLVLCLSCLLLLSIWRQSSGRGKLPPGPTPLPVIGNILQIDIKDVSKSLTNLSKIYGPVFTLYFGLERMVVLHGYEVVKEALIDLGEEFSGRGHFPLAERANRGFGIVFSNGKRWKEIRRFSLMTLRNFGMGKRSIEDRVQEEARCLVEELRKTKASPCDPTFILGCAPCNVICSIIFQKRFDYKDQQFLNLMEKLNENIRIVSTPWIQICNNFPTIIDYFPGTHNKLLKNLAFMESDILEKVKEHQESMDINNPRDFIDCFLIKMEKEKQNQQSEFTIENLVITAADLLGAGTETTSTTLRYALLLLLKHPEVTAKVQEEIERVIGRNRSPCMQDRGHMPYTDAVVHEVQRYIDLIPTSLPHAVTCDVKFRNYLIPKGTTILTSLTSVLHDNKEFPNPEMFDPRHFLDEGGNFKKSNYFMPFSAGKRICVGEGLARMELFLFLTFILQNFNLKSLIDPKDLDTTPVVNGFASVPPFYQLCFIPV
CYP2C9 act – increases human cytochrome P450 2C9 activity | AID 1024 | recombinant CYP2C9, luciferin-H conversion, luminescence; stronger effect = higher value; factor 1 = untreated enzyme, 0 = blocked | P11712 | hit rate 1.4% among 96,000 | activation factor at 5 µM;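 active = activation factor of 2 or more for CYP2C9 at a 5 µM dose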;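 note: 0 = sulfaphenazole-blocked wells and 1 = vehicle-only wells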
CYP2C19 act – cytochrome P450 2C19 (human) activation; activation factor at 5 µM; P33261; recombinant CYP2C19, luciferin-H EGE luminescence; stronger effect = higher value; 0 = fully inhibited enzyme, 1 = untreated enzyme; 96,000 tested, under 10 active; AID 1025;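 active = activation factor of at least 2 at 5 µM in the primary screen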;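 note: 0 = wells with 2.5 mM tranylcypromine and 1 = vehicle-only wells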
Cav3 T inh – inhibitors of human Cav3.2 T-type calcium channel | Cav3.2-expressing cells, Fluo-4 calcium fluorescence FDSS; stronger effect = lower value | B-score at 10 µM | hit rate 4% among 100,000 | AID 449739;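 active = single-dose well whose peak fluorescence ratio is a statistical outlier from its plate by either plate-standardised score or position-corrected B-score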
CYP2C9 inh – human CYP2C9 inhibition | CYP2C9 Supersomes, luciferin-H conversion, luminescence | hit rate 20% among 96,000 | inhibition, % at 5 µM | AID 777;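 active = blocking of liver enzyme CYP2C9 beyond about 50% at 5 µM, limit read from the data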
* = called active by the depositor; . = no result given.

SMILES	CYP2C19 inh	CYP2C9 act	CYP2C19 act	Cav3 T inh	CYP2C9 inh
Cc1nn(C)cc1C(C(=O)NC1CCCCC1)N(C(=O)Cc1cccs1)c1ccc(C(C)C)cc1 (configuration not stated)	40	0.6	0.6	-5.3*	41
CCc1ccc(C(=O)CSC2=C(C#N)C(c3ccco3)C(C(C)=O)=C(C)N2)cc1 (configuration not stated)	48	0.2	0.5	-1.9	76*
Cc1[nH]c2ccccc2c1C(=O)CN1CCCCC1C (configuration not stated)	-1	1	1	-0.59	-2
CCOC(=O)c1ccc(NS(=O)(=O)c2cc(-c3nnnn3C(C)C)ccc2OC)cc1	90*	0.1	0.1	1.4	91*
O=S(=O)(c1ccccc1)c1nc(-c2ccco2)oc1N1CCCCCC1	66*	0.4	0.3	-3	58*
CCOC(=O)c1c(NC(=O)c2ccc(C)cc2)sc2c1CC(C)(C)OC2	-5	0.8	1.1	-0.28	18
COc1ccc(C(=O)Nc2ccccc2-c2nnn(CC(=O)NCc3ccco3)n2)cc1	31	0.3	0.7	0.56	75*
Cc1occc1-c1nnc(SCC(=O)N2CCc3ccccc32)o1	74*	0.8	0.3	0.14	16
COc1ccccc1C(=O)CSc1n[nH]c(N)n1	8	3*	0.9	0.86	-203
O=C1CCCC2=C1C(O)(C(F)(F)F)C(=O)N2Cc1ccccc1 (configuration not stated)	.	.	.	0.045	.
O=C(CSc1ncccn1)NN=C1CCCCCCC1	28	1	0.7	0.05	-4
COC(=O)CN(c1ccc(C)cc1)S(=O)(=O)c1ccc2c(c1)n(C)c(=O)c(=O)n2C	0	0.6	1	1.1	39
CCCS(=O)(=O)N1CCCC(c2nc(-c3ccc(OC)cc3)no2)C1 (configuration not stated)	34	0.2	0.7	0.45	82*
COc1cccc(C2(O)CCN(C(=O)Cc3cccnc3)CC2)c1	73*	1	0.3	0.33	-4
CCCn1cnc2c(cnn2-c2ccc(F)cc2)c1=O	.	.	.	1.2	.
CCOC(=O)c1ccc(-n2c(C)nc3ccccc3c2=O)cc1	30	1	0.7	-0.045	-2
Cc1cc2c(cc1C)CSC(c1ccccc1OC(=O)C(C)C)SC2	-1	1	1	-0.016	5
CCCCCCOC1(c2ccccc2)OC(=O)c2ccccc21 (configuration not stated)	56*	0.4	0.4	.	62*
CCn1c(-c2ccccc2Cl)nn(CC(=O)Nc2ccccc2C)c1=S	51*	1	0.5	0.82	-1
NCCCC[C@H]1CNC(=O)C(=O)N1CCc1cccc2ccccc12	.	.	.	0.0058	.
Cc1ccnc(SCCn2c(N3CCN(Cc4ccccc4)CC3)nc3c2c(=O)[nH]c(=O)n3C)n1	83*	0.2	0.2	0.76	78*
O=C(Nc1ccccc1)OCCOc1ccccc1	85*	0.7	0.2	-2.7	29
O=C(O)CCC(=O)N1CCN(c2nc(-c3ccccc3Cl)c3cc(Br)ccc3n2)CC1	22	1	0.8	1.2	-4
CC(C)(C)C(=O)Nc1ccc(C(=O)N/N=C/c2ccccc2OC(=O)c2ccccc2)cc1	64*	0.6	0.4	-0.83	37
COc1ccccc1NC(=O)CSc1nnc(-c2ccncc2)o1	84*	0.7	0.2	0.21	30
SMILES	CYP2C19 inh	CYP2C9 act	CYP2C19 act	Cav3 T inh	CYP2C9 inh
Cc1ccc(C(=O)CCC2CCCCC2=O)cc1 (configuration not stated)	84*	0.6	0.2	0.68	42
O=C1NC2(CCCCCC2)Cc2ccccc21	44	1.1	0.6	-0.2	-12
O=C(O)c1ccccc1NS(=O)(=O)c1cccc(C(F)(F)F)c1	60*	0.5	0.4	-1.3	51*
N#Cc1c2n(c3c(=O)n(CC(=O)c4ccc(Br)cc4)cnc13)CCCC2	53*	0.9	0.5	0.89	14
COc1cccc(NC(=O)c2cccnc2)c1	7	1	0.9	0.15	0
O=C(c1ccccn1)N(Cc1cc2ccccc2[nH]c1=O)C1CCCCC1	-3	0.6	1	-0.1	41
O=C(NNS(=O)(=O)c1ccccc1[N+](=O)[O-])c1ccc(O)cc1	40	0.3	0.6	-0.65	68*
O=C(NC(=S)NCCN1CCOCC1)c1ccccc1Cl	54*	1.1	0.5	0.28	-8
O=C1CCCC2=C1C(c1cccs1)n1ncnc1N2 (configuration not stated)	-8	1.1	1.1	0.34	-12
Cc1ccc(NC(=O)C(=O)NNC(=O)c2ccccc2C)cc1Cl	9	1.2	0.9	.	-17
C=CCc1cccc2cc(C(=O)N(C)C)c(=O)oc12	18	3*	0.8	0.68	-204
COc1ccc(C2C(C#N)=C(N)OC3=C2C(=O)CCC3)cc1Cn1nc(C)c([N+](=O)[O-])c1C (configuration not stated)	25	0.6	0.8	0.7	44
N#Cc1nc(Cc2cccc3ccccc23)oc1N1CCCCC1	32	0.8	0.7	-0.13	18
CCOC(=O)C1C(=O)OC(C)(C)C1C(C)C(=O)c1ccc(OC)cc1 (configuration not stated)	6	0.9	0.9	0.29	5
Cc1ccc(OCc2nnc(SCC(=O)c3cccc([N+](=O)[O-])c3)n2C)cc1	-8	0.9	1.1	0.15	13
CCN(CC)C(=O)C1CCCN(Cc2ccc(OC)c(C)c2)C1 (configuration not stated)	19	1.1	0.8	0.0086	-12
O=c1oc2cc(OCc3ccc(F)cc3F)ccc2cc1-c1ccccn1	34	0.9	0.7	-0.014	9
O=c1c2ccccc2nc(SCc2cc(F)cc3c2OCOC3)n1Cc1ccco1	30	0.6	0.7	-6*	40
CN=C(c1ccco1)n1c(=S)nc(-c2ccco2)n(C)c1=S	79*	0.3	0.2	0.048	66*
O=C(Cn1nnc(-c2ccccc2NC(=O)c2ccco2)n1)NC1CCCCC1	26	0.4	0.7	0.049	64*
O=C(CCc1ccc(S(=O)(=O)N2CCOCC2)cc1)NCCc1ccccn1	6	0.8	0.9	0.67	20
CCC(C)NCCOCCOc1ccc(F)cc1 (configuration not stated)	-15	1	1.1	1.2	1
Cc1cc(C)n(-c2ccc(C(=O)Nc3ccccc3N3CCOCC3)cc2)n1	12	0.8	0.9	0.12	19
COc1ccc(C)cc1NC(=O)C1CCCN(S(=O)(=O)c2cnc[nH]2)C1 (configuration not stated)	64*	0.4	0.4	0.61	62*
COC(=O)c1ccc(C2C(C(=O)OCC(C)C)=C(C)N=C3SCCC(=O)N32)cc1 (configuration not stated)	76*	0.4	0.2	-3.3	62*
CCOC(=O)N1CCN(C(=O)C2CCN(S(=O)(=O)c3ccccc3)CC2)CC1	4	1	1	1.7	-3
COc1cc(OC)cc(C(=O)NC(=S)NCCc2ccccc2)c1	48	0.5	0.5	-0.14	51*
O=C(COc1ccccc1Cl)OCC(=O)N1CCN(S(=O)(=O)c2ccccc2)CC1	18	1.3	0.8	0.36	-26
